Sampled rows, rich in hits. Any-hit rate of the full collection: about 7.3%.
Rab9 promoter act – Rab9 promoter activation. Huh7 Rab9 promoter-luciferase reporter, luminescence, 24 h. Potency, µM (top dose mostly 9.22 µM), without a hit: at the top dose activation, negative = inhibition, most hits filed as activators. 320,000 compounds, 2.8% hits. AID 485297; further: % of control where 0% means no effect; nearly all actives have a fitted effect of over 60% in size
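Stable Rab9-luc Huh7, 1500 cells/well, 2 h settle; cmpd in DMSO, 24 h, 37 °C/5% CO2; luciferase reagent 10 min RT; luminescence.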
Luc counter – counter-screen: inhibitors of Kinase-Glo firefly luciferase; Q27757; Kinase-Glo luciferase, ATP luminescence, 8 min; Potency, µM (highest dose often 38.3 µM), inactives show at the highest dose activity change, negative = inhibition, hits mostly inhibitors; 200,000 compounds, 0.28% hits; further: on the % scale 0 is the no-effect control and ±100 the full control effect; nearly all actives have a fitted effect of over 60% in size
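Inhibition of Kinase-Glo luciferase light generation was assessed at 10 uM ATP in pH 7.2 imidazole buffer, with luminescence measured after eight minutes at ambient temperature.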
ELG1 genotox – inducers of genotoxicity in HEK293T ELG1-luciferase cells; HEK293T ELG1-luciferase reporter, luminescence, 16 h; Potency, µM (top dose mostly 46 µM), without a hit: top-dose activity change, positive = activation, hits mostly activators; 330,000 compounds, 1.3% hits; further: % of control where 0% means no effect; nearly all actives have a fitted effect of over 60% in size
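Step 1: seed 2,000 HEK293T ELG1-luciferase cells per well. Step 2: add compound or DMSO, incubate 16 hr at 37 °C. Step 3: ONE-Glo, 30 min at room temperature, read luminescence.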
NPC1 prom act – activators of NPC1 promoter | AID 485313 | Huh7 NPC1 promoter luciferase reporter, 24 h | Potency, µM (top dose mostly 9.22 µM), inactives show top-dose activation, most hits filed as activators | 320,000 compounds, 2.4% hits; further: % of control where 0% means no effect; nearly all actives have a fitted effect of over 60% in size
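Compounds in DMSO were transferred onto Huh7 NPC1-luciferase reporter cells pre-incubated 2 h; after 24 h at 37 °C, Amplite reagent was dispensed and luminescence recorded 10 min later.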
FLuc modulator – firefly luciferase modulation, counter-screen for miR-21 project | Potency, µM (series often up to 57.5 µM), inactives show top-dose activity change, negative = inhibition, most hits filed as inhibitors | P08659 | 360,000 compounds, 6.9% hits | AID 588342 | purified FLuc, Km substrates, luminescence inhibition;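 further: plate controls were vehicle for no effect and reference inhibitor for full effect; nearly all actives have a fitted effect of over 55% in size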
Target sequence (P08659 whole entry, looked up): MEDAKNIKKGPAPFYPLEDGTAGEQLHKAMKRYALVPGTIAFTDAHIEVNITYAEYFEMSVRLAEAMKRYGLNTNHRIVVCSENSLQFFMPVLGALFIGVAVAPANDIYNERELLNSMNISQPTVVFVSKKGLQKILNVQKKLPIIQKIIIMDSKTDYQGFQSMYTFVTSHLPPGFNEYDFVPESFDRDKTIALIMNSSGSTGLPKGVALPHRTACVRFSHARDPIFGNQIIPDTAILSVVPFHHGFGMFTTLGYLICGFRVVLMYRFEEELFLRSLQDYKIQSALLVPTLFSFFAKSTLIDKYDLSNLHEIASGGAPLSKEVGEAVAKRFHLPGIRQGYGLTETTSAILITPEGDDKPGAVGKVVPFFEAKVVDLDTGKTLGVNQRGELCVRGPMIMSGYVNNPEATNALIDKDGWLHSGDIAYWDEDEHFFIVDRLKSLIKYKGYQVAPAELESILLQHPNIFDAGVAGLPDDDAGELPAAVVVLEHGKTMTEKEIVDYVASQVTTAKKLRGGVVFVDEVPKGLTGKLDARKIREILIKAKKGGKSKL
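Biochemical qHTS of compounds, final roughly 60 µM downward over six points, against 10 nM purified firefly luciferase using Km concentrations of substrates (10 uM D-luciferin, 10 uM ATP) in Tris acetate pH 7.5 buffer; luminescence output.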
SMN2 splice up – enhancers of SMN2 splice variant expression; AID 1458; Potency, µM (titrated, usually from 46.1 µM), for the others: at the top dose activity change, positive = activation, usual class: activators; HEK293 SMN2-luciferase splicing reporter, luminescence, 30-36 h; 210,000 compounds, 2.8% hits; further: % of control where 0% means no effect; nearly all actives have a fitted effect of over 55% in size
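qHTS luciferase splicing reporter: luminescence rises when SMN2 exon 7 is included in transfected HEK293 cells. Compound exposure lasted 30-36 h at 37C, with 4.5 mM final sodium butyrate as control, followed by a ONE-Glo read.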
Numbers without * were called inactive; ? = inconclusive; nt = no result shown; [ ] = dose if it differs, or a comment. The call rests on the fitted dose curve; in most records, active means well fitted curve in the direction sought with a large enough effect; inconclusive means small, poorly fitted or top-dose-only effect, or another doubt; inactive means no such curve, though single readings can be large; an effect the other way counts as inactive or inconclusive. Potency means the concentration at half of the fitted maximal effect.

SMILES	Rab9 promoter act	Luc counter	ELG1 genotox	NPC1 prom act	FLuc modulator	SMN2 splice up
Cc1ccc(Cn2c(C)c3cnn(CC(=O)NC4CCCC4)c(=O)c3c2C)cc1	1.3µM*	nt	12%	?	?	nt
C/C(=N\NC(=O)c1ccn[nH]1)c1cn(C)nc1C	?	-27%	?	?	12µM*	11µM*
Cc1ccc(N2CC(NC(=O)C(=O)c3c[nH]c4ccccc34)CC2=O)cc1 (stereo unspecified)	nt	nt	nt	nt	-4%	nt
Nc1ccc(-c2ncc(-c3ccccc3)o2)cc1	-33%	nt	?	-17%	1.5µM*	nt
NC(=S)N/N=C/c1ccc(-c2ccc(SC(F)F)cc2)o1	0%	nt	-4%	0%	24µM*	nt
Cc1ccc(/C=N/n2c(-c3ccncc3)n[nH]c2=S)cc1	-4%	-1%	-3%	-5%	5%	-30%
Cc1c(NC(=S)NC(=O)c2cc3ccccc3o2)cccc1C(=O)O	1.8µM*	nt	-2%	4µM*	?	nt
COc1cc(C)ccc1OCCOc1c(C)cccc1Cl	?	-5%	14%	17%	27µM*	-11%
N#C/C(=C\c1ccc(Cl)cc1)C(=O)NCC1CCCO1 (stereo unspecified)	nt	nt	nt	nt	?	1%
CS(=O)(=O)Nc1cccc(C2=NN(S(C)(=O)=O)C(c3ccc4c(c3)OCO4)C2)c1 (stereo unspecified)	?	-2%	14%	17%	17µM*	11µM*
O=C(CCSCc1cnn(-c2ccccc2)c1-n1cccc1)NCc1ccccc1F	nt	nt	nt	nt	1%	nt
O=C(/C=C/c1ccccc1)Oc1cccc(C(=S)N2CCOCC2)c1	-4%	-3%	2%	0%	9.5µM*	-33%
O=C(O)c1cc(N/N=C/c2ccc(N3CCOCC3)s2)ccc1Cl	3.2µM*	-6%	?	?	7.6µM*	?
O=C(Nc1ccc(O)cc1)c1ccc2c(c1)C(=O)N(Cc1ccccc1)C2=O	-1%	nt	1%	-9%	2%	nt
COc1ccc(/C=N/Nc2nonc2N)cc1OC	-6%	-7%	0%	0%	?	23%
C[C@@H]1Cc2ccccc2N1NC(=O)c1ccc(Cl)c(S(N)=O)c1 (stereo partly specified)	nt	3%[17.1 µM]	nt	nt	nt	-10%[20.6 µM]
COc1ccc(OC)c(N=c2ssnc2Cl)c1	1%	-2%	-10%	-5%	15µM*	-4%
O=C(NCCO)c1ccc(Cc2nc3ccccc3[nH]2)cc1	nt	-1%	nt	nt	nt	nt
O=C(Nc1ccc(N2CCCCC2)cc1)c1ccc(F)cc1F	0.35µM*	nt	?	0.32µM*	1.3µM*	nt
C[C@@H](C(=O)Nc1ccc2c(c1)OCO2)n1c(=O)[nH]c2ccccc2c1=O	5%	nt	3%	-5%	4%	nt
Brc1ccc(-c2noc(C3CCCCC3)n2)cc1	2.8µM*	0%	?	?	6.7µM*	nt
CC1=C(C(=O)Nc2ccccc2C)C(c2ccccn2)n2nc(SCc3ccccc3F)nc2N1 (stereo unspecified)	nt	nt	nt	nt	-2%	-1%
COc1cc(/C=C(\C#N)c2nc3ccccc3c(=O)[nH]2)cc(OC)c1OC	nt	nt	nt	nt	-6%	nt
CC(C)[C@H](O)CC[C@@H](C)C1CC[C@H]2C3CC=C4C[C@@H](O)CC[C@]4(C)C3CC[C@]12C (stereo partly specified)	nt	nt	nt	nt	nt	-6%
CC(C)Sc1nnc(Nc2ccccc2)s1	2µM*	-6%	?	4µM*	15µM*	28%
COc1cc(OC)c(NC(=O)C2=C(C)C(=O)OC23CCCCC3)cc1Cl	nt	nt	nt	nt	2%	-6%
COc1ccccc1NC(=O)N1CC=C(c2c[nH]c3ccccc23)CC1	nt	nt	nt	nt	-3%	-4%
Cc1ccc2nc(-c3ccccc3)cn2c1	?	8.9µM*	?	0.11µM*	0.12µM*	0.5µM*
CCCCNc1nc2c(S(=O)(=O)c3ccc(Br)cc3)nnn2c2ccsc12	nt	nt	nt	nt	-8%	nt
